Hits are enriched below; roughly 2.3% of the tested compounds scored in any of these assays.
DENV2 CPE – DENV2-induced cell death inhibition; CPE inhibition, % at 9.99 µM; 350,000 compounds, 1.7% hits; DENV2-infected cells, cytopathic effect rescue, plate reader; in the data active means CPE inhibition above about 20%, passing the limit was not always enough; inconclusive means no clear call, values can overlap the other calls; tested in BHK-21 cells;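 further: 0% = median of neutral control wells and 100% = median of positive control wells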
PDI turbidity – inhibitors of human protein disulfide isomerase; inhibition, % at 10 µM; 350,000 compounds, 0.052% hits; P07237; AID 588391; PDI insulin aggregation turbidity, A650, 90 min;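 active means mean inhibition across replicates of 30% or more, whatever share of single replicates reach that level; inconclusive means mean inhibition below 30% while every single replicate reaches 30%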
Target sequence (P07237 whole entry, looked up): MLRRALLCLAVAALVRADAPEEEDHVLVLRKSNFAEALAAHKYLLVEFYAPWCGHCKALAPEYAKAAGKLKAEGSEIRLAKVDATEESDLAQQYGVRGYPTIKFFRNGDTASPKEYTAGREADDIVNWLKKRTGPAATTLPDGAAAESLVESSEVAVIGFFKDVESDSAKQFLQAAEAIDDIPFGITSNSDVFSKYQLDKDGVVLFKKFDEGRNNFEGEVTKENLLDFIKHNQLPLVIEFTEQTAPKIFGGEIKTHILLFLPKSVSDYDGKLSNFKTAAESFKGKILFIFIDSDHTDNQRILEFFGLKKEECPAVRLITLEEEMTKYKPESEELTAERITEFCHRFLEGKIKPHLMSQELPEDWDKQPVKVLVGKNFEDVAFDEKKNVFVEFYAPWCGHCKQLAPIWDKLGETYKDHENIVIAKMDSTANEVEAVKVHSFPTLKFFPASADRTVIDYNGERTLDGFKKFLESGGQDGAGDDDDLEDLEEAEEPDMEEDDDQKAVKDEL
SIRT5 block – blocks human SIRT5 desuccinylation of peptide | inhibition, % at 15 µM | 330,000 compounds, 1.1% hits | AID 652115 | Purified SirT5, succinyl-peptide AMC, trypsin-coupled fluorescence | Q9NXA8; in the data active means inhibition above about 15%; inconclusive means no clear call, values can overlap the other calls
Rtt109 Vps75 – inhibitors of Candida albicans Rtt109/Vps75 histone acetyltransferase; Q5AAJ8; purified Rtt109/Vps75, ThioGlo CoA-SH fluorescence, 4 h; inhibition, % at 34.9 µM; 330,000 compounds, 0.16% hits;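 active means inhibition of at least 50% in every replicate; inconclusive means best replicate reaches 50% inhibition but some replicates fall short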
ERp5 inh – ERp5 (human) disulfide isomerase inhibition | Q15084 | ERp5 insulin aggregation, absorbance 650 nm, 90 min | inhibition, % at 9.99 µM | 350,000 compounds, 0.05% hits | AID 651711;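 active means mean replicate inhibition above about 25%, with every replicate also reaching it, limit read from the data, passing the limit was not always enough; inconclusive means only one of those two criteria met; inactive means neither criterion met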
Starred values were filed as active, the others as inactive; ? = inconclusive; / = no result shown; ! = not confirmed by another sample.

SMILES	DENV2 CPE	PDI turbidity	SIRT5 block	Rtt109 Vps75	ERp5 inh
CCOC(=O)c1cc(-c2ccc(F)cc2)nc2c1c(=O)[nH]c(=O)n2Cc1ccccc1	4.3	13.3	0.9	9.2	3.0
O=C1Cc2ccccc2Sc2cc(OCCCN3CCCCC3)ccc21	/	20.1	/	-7.6	/
C[C@@H]1CN([C@H](C)CO)C(=O)c2cc(NC(=O)Cc3ccccc3)ccc2O[C@@H](C)CCCCO[C@@H]1CN(C)C(=O)Cc1ccccc1	8.0	/	0.5	/	-5.5
C[C@@H]1CN([C@@H](C)CO)S(=O)(=O)c2ccc(C3=CCCCC3)cc2O[C@@H]1CN(C)C(=O)Cc1ccccc1	?	/	18.5*	/	-5.7
CN(C)CCCNC(=O)C[C@@H]1CC[C@H]2[C@H](COc3ccc(NC(=O)c4ccc5c(c4)OCO5)cc3C(=O)N2C)O1	11.0	/	-3.3	/	1.5
C[C@H](CO)N1C[C@H](C)[C@H](CN(C)Cc2ccc3c(c2)OCO3)Oc2ccc(NC(=O)Nc3ccc(C(F)(F)F)cc3)cc2CC1=O	53.7*	/	-1.2	/	1.5
C[C@H](NC(=O)C[C@H]1C[C@H]2c3cc(NC(=O)NC4CCCC4)ccc3O[C@H]2[C@H](CO)O1)c1ccccc1	27.9*	/	-1.6	/	-5.5
C[C@@H]1CN([C@@H](C)CO)C(=O)c2cc(NC(=O)NC3CCCCC3)ccc2O[C@@H]1CN(C)CC1CCCCC1	60.5*	/	-1.2	/	2.6
CCS(=O)(=O)Nc1ccc2c(c1)C(=O)N(C)[C@@H]1CC[C@@H](CC(=O)OC)O[C@@H]1CO2	2.7	/	-2.8	/	3.0
CCS(=O)(=O)N1CCC2(CC1)CN(C)[C@H](CO)c1c2c2ccc(OC)cc2n1C	-0.3	/	/	/	/
COCC(=O)N1C[C@@H]2[C@H](c3ccccc31)[C@H](CO)N2C(=O)Nc1ccccc1Cl	26.5*	/	0.4	/	-1.4
COc1ccc(S(=O)(=O)N(C)C[C@@H]2Oc3cc(C4=CCCC4)ccc3S(=O)(=O)N([C@@H](C)CO)C[C@H]2C)cc1	3.0	/	9.6	/	3.6
Cn1ccnc1SCC(=O)Nc1cccc(C#N)c1	87.3*	-0.4	-2.8	-4.7	3.0
CCOC(=O)c1c(NC(=O)c2ccno2)c2cc([N+](=O)[O-])ccc2n1C	84.3*	10.0	-2.1	-6.3	-2.9
CC(C)(C)OC(=O)[C@H](Cc1ccccc1)NC(=O)c1nc[nH]c1C(=O)NCC(=O)OCc1ccccc1	-7.1	-1.4	-13.2	0.1	2.1
COCC(=O)N(C)C[C@H]1Oc2ncc(C#CC3(O)CCCC3)cc2C(=O)N([C@@H](C)CO)C[C@H]1C	-2.5	/	-2.1	/	-4.5
C[C@H](CO)N1C[C@H](C)[C@H](CN(C)C(=O)c2ccccc2)OCCCC[C@H](C)Oc2ccc(NC(=O)CCCCCC(=O)Nc3ccccc3N)cc2C1=O	13.2	/	3.1	/	3.5
C[C@H]1CN([C@@H](C)CO)S(=O)(=O)c2ccc(Br)cc2O[C@@H]1CN(C)C	-8.2	/	-5.0	/	-2.8
CC(=O)N(C)C[C@H]1Oc2cc(-c3ccc(C#N)cc3)ccc2S(=O)(=O)N([C@H](C)CO)C[C@H]1C	6.3	/	-0.4	/	1.5
COc1ccccc1CNC(=O)C[C@H]1CC[C@@H]2[C@H](COC[C@@H](O)CN2Cc2cccc(-c3ccncc3)c2)O1	-7.5	/	0.6	/	3.5
CC(=O)Nc1ccc2c(c1)C(=O)N(C)[C@H]1CC[C@H](CC(=O)NCC3CC3)O[C@@H]1CO2	-3.1	/	-2.0	/	90.7*
Cc1ccc(Cn2cc(CN3CC(N4CCSCC4)CS3(=O)=O)nn2)cc1 (configuration not stated)	30.8*	/	0.3	/	-1.9
CCC(=O)Nc1ccc2c(c1)C(=O)N(C)C[C@@H](OC)[C@H](C)CN(C(=O)COC)[C@H](C)CO2	-3.7	/	/	/	-4.5
C[C@H]1CN([C@@H](C)CO)C(=O)c2cccc(NS(C)(=O)=O)c2O[C@@H]1CN(C)Cc1ccc(C(=O)Nc2ccccc2N)cc1	75.1*	/	-3.4	/	3.8
C/C=C/c1ccc([C@H]2[C@@H](CN(C)C(=O)CC)N(C(=O)NC(C)C)[C@H]2CO)cc1	27.2*	/	1.8	/	1.4
SMILES	DENV2 CPE	PDI turbidity	SIRT5 block	Rtt109 Vps75	ERp5 inh
O=C1C(Cl)=C(Nc2ccc(O)cc2)C(=O)c2ccccc21	8.1	-3.1	-2.0	4.7	-1.9
CC(C)=CCN1CCN(Cc2cn(C(C)C)c3ccccc23)CC1CCO (configuration not stated)	-7.1	13.5	22.0*	5.4	-2.3
CSc1nc2c(=S)[nH]c(=S)[nH]c2s1	87.3*	/	2.5	/	2.5
O=C(CN1CCOCC1)NCC[C@@H]1CC[C@@H](NS(=O)(=O)c2ccc(Cl)cc2)[C@H](CO)O1	-10.0	/	-4.1	/	6.3
C/C=C/c1ccc2c(c1)O[C@H](CN(C)C(=O)Nc1cc(F)ccc1F)[C@H](C)CN([C@H](C)CO)S2(=O)=O	2.5	/	6.4	/	-2.4
CC(C)NC(=O)Nc1ccc2c(c1)C(=O)N(C)[C@@H]1CC[C@@H](CC(=O)NCC3CCCCC3)O[C@@H]1CO2	?	/	-1.0	/	-5.6
CC(=O)c1cccc(CN2CCN(CC=C(C)C)C(CCO)C2)c1 (configuration not stated)	11.4	-0.2	16.7*	-23.5	0.2
OCC[C@@H]1C[C@H](O)[C@@H](O)[C@@]2(CCc3ccccc3CO2)O1	6.8	-1.8	/	8.1	-9.3
O=C(NCCN1CCCC1)[C@@H]1[C@@H](CO)[C@@H]2Cn3c(cccc3=O)[C@H]1N2C(=O)NC1CCCC1	-1.9	/	0.7	/	6.0
COc1ccc(S(=O)(=O)N(C)C[C@H]2OCCCC[C@@H](C)Oc3ccc(NS(=O)(=O)c4ccc(F)cc4)cc3C(=O)N([C@@H](C)CO)C[C@@H]2C)cc1	-4.0	/	22.5*	/	-1.9
Cc1noc(C)c1S(=O)(=O)N(C)C[C@@H]1Oc2ccc(NS(=O)(=O)c3cccs3)cc2C(=O)N([C@H](C)CO)C[C@@H]1C	11.3	/	-5.0	/	2.4
COc1ccc(C(=O)COC(=O)CCN=C2NS(=O)(=O)c3ccccc32)c(OC)c1	82.5*	7.4	4.0	-4.1	-2.4
O=C(OCc1cn([C@@H]2CN(C(=O)C3CCCCC3)[C@@H](c3ccccc3)C[C@H]2O)nn1)c1ccccc1	-7.4	3.0	0.6	/	2.4
C/C=C/c1ccc([C@H]2[C@@H](CO)N(Cc3cncnc3)C23CN(C(=O)CC)C3)cc1	0.4	/	0.8	/	-1.1
CC(C)C(=O)NCCCc1ccccc1	/	5.4	/	-2.2	/
CC[C@@H](C)[C@H](NC(=O)OC(C)(C)C)c1nnc(S(=O)(=O)Cc2cc(C)ccc2C)o1	/	2.2	/	132.9*	/
O=C(c1ccncc1)N1CC2(C1)[C@@H](c1ccccc1)[C@@H](CO)N2CC1CCCC1	-6.2	/	18.0*	/	9.3
CC(C)NC[C@@H]1[C@@H](c2ccc(C3=CCCCC3)cc2)[C@H](CO)N1C(=O)NC(C)C	3.2	/	2.7	/	4.8
Cc1ccc(S(=O)(=O)N[C@@H]2CC[C@H](CC(=O)NCc3ccc(Cl)c(Cl)c3)O[C@H]2CO)cc1	21.7*	/	3.0	/	3.3
CCOc1cc(C(=O)N(C)CC(=O)Nc2cccc3ccccc23)ccc1OC	41.6*	10.8	-2.5	-2.9	8.6

High-throughput results from PubChem BioAssay.
